# Measured values: the supplement of paper PMC10077471
# Over roughly 1,900 compounds, “excess over highest single agent (ExcessHSA) synergy score, 6x6 matrix” has its median near -83; the lowest 2% begin near -370. Many of the other results were omitted from the sample, so the lowest values are more common in it than they were.
# Tested on: NCI-H446
# Experiment: excess over highest single agent (ExcessHSA) synergy score, 6x6 matrix; higher = less synergy (more negative = stronger synergy)
# Details: 72 h; CellTiter-Glo viability
row,SMILES,excess over highest single agent
1,CS(=O)(=O)N1CCc2c(-c3cnc(N)nc3)nc(N3CCOCC3)nc21 + Cc1sc2c(c1C)C(c1ccc(Cl)cc1)=N[C@@H](CC(=O)OC(C)(C)C)c1nnc(C)n1-2 [NCGC00250412-19],-391
2,CC(=O)O[C@H]1C(=O)[C@@]2(C)[C@H]([C@H](OC(=O)c3ccccc3)[C@]3(O)C[C@H](OC(=O)[C@H](O)[C@@H](NC(=O)c4ccccc4)c4ccccc4)C(C)=C1C3(C)C)[C@]1(OC(C)=O)CO[C@@H]1C[C@@H]2O + Cc1sc2c(c1C)C(c1ccc(Cl)cc1)=N[C@@H](CC(=O)OC(C)(C)C)c1nnc(C)n1-2 [NCGC00250412-19],-144
3,CN(C)c1ccc(C(=O)NCCCCCCC(=O)NO)cc1 + Cc1sc2c(c1C)C(c1ccc(Cl)cc1)=N[C@@H](CC(=O)OC(C)(C)C)c1nnc(C)n1-2 [NCGC00250412-19],-250
4,CC(C)C[C@H](NC(=O)[C@H](CCc1ccccc1)NC(=O)CN1CCOCC1)C(=O)N[C@@H](Cc1ccccc1)C(=O)N[C@@H](CC(C)C)C(=O)[C@@]1(C)CO1 + Cc1sc2c(c1C)C(c1ccc(Cl)cc1)=N[C@@H](CC(=O)OC(C)(C)C)c1nnc(C)n1-2 [NCGC00250412-19],-521
5,O=C1NC(=O)C(c2cnc3ccccn23)=C1c1cn2c3c(cccc13)CN(C(=O)N1CCOCC1)CC2 + Cc1sc2c(c1C)C(c1ccc(Cl)cc1)=N[C@@H](CC(=O)OC(C)(C)C)c1nnc(C)n1-2 [NCGC00250412-19],-24.9
6,Nc1ccc(C(=O)c2cc3c(ccc4ccccc43)[nH]2)cc1 + Cc1sc2c(c1C)C(c1ccc(Cl)cc1)=N[C@@H](CC(=O)OC(C)(C)C)c1nnc(C)n1-2 [NCGC00250412-19],-275
7,CCOc1cc(/C=C2/C(=O)N(c3ccccc3)N=C2C)cc(Cl)c1OCC(=O)OC + Cc1sc2c(c1C)C(c1ccc(Cl)cc1)=N[C@@H](CC(=O)OC(C)(C)C)c1nnc(C)n1-2 [NCGC00250412-19],76.6
8,CC1(C)CC(=O)c2c(C(F)(F)F)nn(-c3ccc(C(N)=O)c(N[C@H]4CC[C@H](OC(=O)CN)CC4)c3)c2C1 + Cc1sc2c(c1C)C(c1ccc(Cl)cc1)=N[C@@H](CC(=O)OC(C)(C)C)c1nnc(C)n1-2 [NCGC00250412-19],-482
9,COC[C@H](NC(=O)c1cnc(C)s1)C(=O)N[C@@H](COC)C(=O)N[C@@H](Cc1ccccc1)C(=O)[C@@]1(C)CO1 + Cc1sc2c(c1C)C(c1ccc(Cl)cc1)=N[C@@H](CC(=O)OC(C)(C)C)c1nnc(C)n1-2 [NCGC00250412-19],-227
10,O=C(CC12CC3CC(CC(C3)C1)C2)Nc1cccc2nc(NCCNCCO)ccc12 + Cc1sc2c(c1C)C(c1ccc(Cl)cc1)=N[C@@H](CC(=O)OC(C)(C)C)c1nnc(C)n1-2 [NCGC00250412-19],-112
11,CN(C)CCN(C)C(=O)c1ccc(NC(=O)Nc2ccc(-c3nc(N4CCOCC4)c4ccn(CC(F)(F)F)c4n3)cc2)cc1 + Cc1sc2c(c1C)C(c1ccc(Cl)cc1)=N[C@@H](CC(=O)OC(C)(C)C)c1nnc(C)n1-2 [NCGC00250412-19],-272
12,NC1(Cc2ccc(Cl)cc2)CCN(c2ncnc3[nH]ccc23)CC1 + Cc1sc2c(c1C)C(c1ccc(Cl)cc1)=N[C@@H](CC(=O)OC(C)(C)C)c1nnc(C)n1-2 [NCGC00250412-19],-66
13,C[N+](C)([O-])CCNc1ccc(NCC[N+](C)(C)[O-])c2c1C(=O)c1c(O)ccc(O)c1C2=O + Cc1sc2c(c1C)C(c1ccc(Cl)cc1)=N[C@@H](CC(=O)OC(C)(C)C)c1nnc(C)n1-2 [NCGC00250412-19],-286
14,COc1cc(CCc2cc(NC(=O)c3ccc(N4CC(C)NC(C)C4)cc3)n[nH]2)cc(OC)c1 (centres undefined) + Cc1sc2c(c1C)C(c1ccc(Cl)cc1)=N[C@@H](CC(=O)OC(C)(C)C)c1nnc(C)n1-2 [NCGC00250412-19],-88.8
15,FC(F)(F)c1ccc(Nc2nc3ccc(Oc4ccnc(-c5ncc(C(F)(F)F)[nH]5)c4)cc3[nH]2)cc1 + Cc1sc2c(c1C)C(c1ccc(Cl)cc1)=N[C@@H](CC(=O)OC(C)(C)C)c1nnc(C)n1-2 [NCGC00250412-19],-7.92
16,Cc1c(CCOc2ccc(C(=O)O)cc2)c2cc(Cl)ccc2n1C(c1ccccc1)c1ccccc1 + Cc1sc2c(c1C)C(c1ccc(Cl)cc1)=N[C@@H](CC(=O)OC(C)(C)C)c1nnc(C)n1-2 [NCGC00250412-19],-12
17,Oc1ccc2ccccc2c1SSc1c(O)ccc2ccccc12 + Cc1sc2c(c1C)C(c1ccc(Cl)cc1)=N[C@@H](CC(=O)OC(C)(C)C)c1nnc(C)n1-2 [NCGC00250412-19],56.9

row,SMILES,excess over highest single agent
1,COc1ccccc1[C@H](c1cccc2ccccc12)[C@@](C)(C#N)C(=O)N1CCC(c2cccc(C(F)(F)F)c2)CC1 + Cc1sc2c(c1C)C(c1ccc(Cl)cc1)=N[C@@H](CC(=O)OC(C)(C)C)c1nnc(C)n1-2 [NCGC00250412-19],-352
2,N=C1S/C(=C\c2ccc(-c3ccc4c(c3)C(=O)NC4=O)o2)C(=O)N1c1ccc(Br)cc1 + Cc1sc2c(c1C)C(c1ccc(Cl)cc1)=N[C@@H](CC(=O)OC(C)(C)C)c1nnc(C)n1-2 [NCGC00250412-19],122
3,Cc1nc(N)ncc1-c1nc(N2CCOCC2)c2sc(C(C)(C)O)cc2n1 + Cc1sc2c(c1C)C(c1ccc(Cl)cc1)=N[C@@H](CC(=O)OC(C)(C)C)c1nnc(C)n1-2 [NCGC00250412-19],-337
4,COc1cccc2c1C(=O)c1c(O)c3c(c(O)c1C2=O)C[C@@](O)(C(C)=O)C[C@@H]3O[C@H]1C[C@H](N)[C@H](O)[C@H](C)O1 + Cc1sc2c(c1C)C(c1ccc(Cl)cc1)=N[C@@H](CC(=O)OC(C)(C)C)c1nnc(C)n1-2 [NCGC00250412-19],-304
5,CC1(C)CC(=O)c2c(C(F)(F)F)nn(-c3ccc(C(N)=O)c(N[C@H]4CC[C@H](O)CC4)c3)c2C1 + Cc1sc2c(c1C)C(c1ccc(Cl)cc1)=N[C@@H](CC(=O)OC(C)(C)C)c1nnc(C)n1-2 [NCGC00250412-19],-379
6,CO[C@H]1C(=O)[C@]2(C)[C@@H](OC)C[C@H]3OC[C@@]3(OC(C)=O)[C@H]2[C@H](OC(=O)c2ccccc2)[C@]2(O)C[C@H](OC(=O)[C@H](O)[C@@H](NC(=O)OC(C)(C)C)c3ccccc3)C(C)=C1C2(C)C + Cc1sc2c(c1C)C(c1ccc(Cl)cc1)=N[C@@H](CC(=O)OC(C)(C)C)c1nnc(C)n1-2 [NCGC00250412-19],-412
7,COc1ccc(Nc2cc(-c3cnc(N)nc3)nc(N3CCOCC3)n2)cn1 + Cc1sc2c(c1C)C(c1ccc(Cl)cc1)=N[C@@H](CC(=O)OC(C)(C)C)c1nnc(C)n1-2 [NCGC00250412-19],3.49
8,CC(C)=CC[C@@H](O)C1=CC(=O)c2c(O)ccc(O)c2C1=O + Cc1sc2c(c1C)C(c1ccc(Cl)cc1)=N[C@@H](CC(=O)OC(C)(C)C)c1nnc(C)n1-2 [NCGC00250412-19],-344
9,NS(=O)(=O)OC[C@@H]1C[C@@H](n2ccc3c(N[C@H]4CCc5ccccc54)ncnc32)C[C@@H]1O + Cc1sc2c(c1C)C(c1ccc(Cl)cc1)=N[C@@H](CC(=O)OC(C)(C)C)c1nnc(C)n1-2 [NCGC00250412-19],-544
10,CC(C)c1ccccc1Cc1cc(C(=O)Nc2ccc(S(=O)(=O)c3ccccc3C(C)(C)C)cc2)c(O)c(O)c1O + Cc1sc2c(c1C)C(c1ccc(Cl)cc1)=N[C@@H](CC(=O)OC(C)(C)C)c1nnc(C)n1-2 [NCGC00250412-19],-282
11,CC(C)C[C@H](NC(=O)[C@@H](O)[C@H](N)Cc1ccccc1)C(=O)O + Cc1sc2c(c1C)C(c1ccc(Cl)cc1)=N[C@@H](CC(=O)OC(C)(C)C)c1nnc(C)n1-2 [NCGC00250412-19],-74.5
12,Cc1nnc(C(C)C)n1[C@H]1C[C@H]2CC[C@@H](C1)N2CC[C@H](NC(=O)C1CCC(F)(F)CC1)c1ccccc1 + Cc1sc2c(c1C)C(c1ccc(Cl)cc1)=N[C@@H](CC(=O)OC(C)(C)C)c1nnc(C)n1-2 [NCGC00250412-19],-88.4
13,COc1cccc2c1C(=O)c1c(O)c3c(c(O)c1C2=O)C[C@@](O)(C(=O)CO)C[C@@H]3O[C@H]1C[C@H](N)[C@@H](O)[C@H](C)O1 + Cc1sc2c(c1C)C(c1ccc(Cl)cc1)=N[C@@H](CC(=O)OC(C)(C)C)c1nnc(C)n1-2 [NCGC00250412-19],-433
14,Clc1ccc(-c2nc3sccn3c2C=NOCc2ccc(Cl)c(Cl)c2)cc1 + Cc1sc2c(c1C)C(c1ccc(Cl)cc1)=N[C@@H](CC(=O)OC(C)(C)C)c1nnc(C)n1-2 [NCGC00250412-19],-98.8
15,COc1cccc2c1C(=O)c1c(O)c3c(c(O)c1C2=O)C[C@@](O)(C(=O)CO)C[C@@H]3O[C@H]1C[C@H](N)[C@H](O)[C@H](C)O1 + Cc1sc2c(c1C)C(c1ccc(Cl)cc1)=N[C@@H](CC(=O)OC(C)(C)C)c1nnc(C)n1-2 [NCGC00250412-19],-176
16,COc1cccc2c1CCCC2CCCN1CCN(C2CCCCC2)CC1 (centres undefined) + Cc1sc2c(c1C)C(c1ccc(Cl)cc1)=N[C@@H](CC(=O)OC(C)(C)C)c1nnc(C)n1-2 [NCGC00250412-19],-180
17,CC(=O)O[C@@]12CO[C@@H]1C[C@H](O)[C@@]1(C)C(=O)[C@H](O)C3=C(C)[C@@H](OC(=O)[C@H](O)[C@@H](NC(=O)OC(C)(C)C)c4ccccc4)C[C@@](O)([C@@H](OC(=O)c4ccccc4)[C@H]21)C3(C)C + Cc1sc2c(c1C)C(c1ccc(Cl)cc1)=N[C@@H](CC(=O)OC(C)(C)C)c1nnc(C)n1-2 [NCGC00250412-19],-135
